# Source: the supplement of paper PMC8975748
# Where a name gives a salt, the structure may show the parent alone.
# Tested on: Saccharomyces cerevisiae BY4741 SeMeCo community
# Assay: z-score of subpopulation abundance vs DMSO median, subpopulation auxotrophic for LU; higher = larger share of this subpopulation than in DMSO controls
# Conditions: 10 µM; 24 h; SM minimal medium; subpopulation (auxotrophy): LU
# Protocol: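 Fluorescent four-plasmid SeMeCo (self-establishing metabolically cooperating S. cerevisiae BY4741 community; plasmids pH-mRuby2, pL-mWasabi, pU-eCFP, pM-TagRFP657) was grown 24 h in minimal SM medium with each Selleck FDA-approved drug at 10 µM in 384-well plates. Cells were fixed and imaged by high-content confocal microscopy. For each auxotrophic subpopulation (and the prototroph), a z-score gives the deviation from the DMSO vehicle-control population median.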
row,Compound,z-score of subpopulation abundance
1,CC[C@H]1[C@@H]2C[C@H]3[C@@H]4N(C)c5ccccc5[C@]45C[C@@H]([C@@H]2[C@H]5O)N3[C@@H]1O [Ajmaline],-0.26
2,CC[N+](C)(CC)CCOC(=O)C(O)(c1ccccc1)c1ccccc1 [Methylbenactyzine Bromide],-0.58
3,CN1[C@@H]2C[C@@H](OC(=O)[C@H](CO)c3ccccc3)C[C@H]1[C@@H]1O[C@@H]12 [Scopolamine HBr],0.22
4,C[C@@H]1CC[C@H]2[C@@H](C)C(=O)O[C@@H]3O[C@@]4(C)CC[C@@H]1[C@]32OO4 [Artemisinin],-0.94
5,CC(C)=CCOc1c2occc2cc2ccc(=O)oc12 [Imperatorin],0.92
6,N[C@@H]1C[C@H]1c1ccccc1 [Tranylcypromine (2-PCPA) HCl],-0.31
7,COc1ccc2[nH]cc(CCN)c2c1 [5-Methoxytryptamine],1.01
8,Cc1cc(O)ccc1Cl [Chlorocresol],-0.74
9,CNC1CC(N)C(O)C(OC2OC(CO)C(O)C3OC4(OC(C(N)CO)C(O)C(O)C4O)OC23)C1O (centres undefined) [Hygromycin B],0.34
10,CC(C)N(CCC(C(N)=O)(c1ccccc1)c1ccccn1)C(C)C (centres undefined) [Disopyramide],-0.22
11,CCN1CC2(OC(=O)c3ccccc3NC(C)=O)CCC(OC)C34C1C(CC23)C1(O)CC(OC)C2CC4C1(O)C2OC (centres undefined) [Lappaconitine],0.55
12,CN[C@@H]1[C@@H](O)[C@@H](O[C@@H]2[C@@H](O)[C@H](O[C@H]3O[C@H](CN)CC[C@H]3N)[C@@H](N)C[C@H]2N)OC[C@]1(C)O.CN[C@@H]1[C@@H](O)[C@@H](O[C@@H]2[C@@H](O)[C@H](O[C@H]3O[C@H]([C@@H](C)N)CC[C@H]3N)[C@@H](N)C[C@H]2N)OC[C@]1(C)O.CN[C@@H]1[C@@H](O)[C@@H](O[C@@H]2[C@@H](O)[C@H](O[C@H]3O[C@H]([C@@H](C)NC)CC[C@H]3N)[C@@H](N)C[C@H]2N)OC[C@]1(C)O [Gentamicin Sulfate],-0.15
13,C[N+]12CCC(CC1)C(OC(=O)C(O)(c1ccccc1)c1ccccc1)C2 (centres undefined) [Clidinium Bromide],0.83
14,C=CN1CCCC1=O.II [Povidone iodine],0.69
15,C=C(C)[C@H]1Cc2c(ccc3c2O[C@@H]2COc4cc(OC)c(OC)cc4[C@@H]2C3=O)O1 [Rotenone (Barbasco)],0.18
16,"NCC(O)c1ccc(O)cc1 (racemic) [(+,-)-Octopamine HCl]",-0.38
17,COc1cc2c(cc1OC)C1CC(=O)C(CC(C)C)CN1CC2 (centres undefined) [Tetrabenazine (Xenazine)],-0.11

row,Compound,z-score of subpopulation abundance
1,NCCc1c[nH]c2ccc(O)cc12 [Serotonin HCl],-0.51
2,COc1ccc(C(CN(C)C)C2(O)CCCCC2)cc1 (centres undefined) [Venlafaxine],0.97
3,O=[N+]([O-])C(Br)(CO)CO [Bronopol],0.26
4,O=c1cccc2n1C[C@@H]1CNC[C@H]2C1 [Cytisine],0.11
5,CN(C)[C@@H]1C(=O)C(C(N)=O)=C(O)[C@@]2(O)C(=O)C3=C(O)c4c(O)cccc4[C@@](C)(O)[C@H]3[C@H](O)[C@@H]12 [Oxytetracycline (Terramycin)],0.73
6,CC(NC(C)(C)C)C(=O)c1cccc(Cl)c1 (centres undefined) [Amfebutamone (Bupropion) HCl],0.12
7,CN(C)C(=O)Oc1cccc([N+](C)(C)C)c1 [Neostigmine Bromide],0.79
8,CC1(C)SC2C(N)C(=O)N2C1C(=O)O (centres undefined) [6-Aminopenicillanic acid],0.32
9,CC(=O)O[C@H]1C[C@@H]2CC[C@@H]3[C@H](CC[C@@]4(C)[C@H]3C[C@H]([N+]3(C)CCCCC3)[C@@H]4OC(C)=O)[C@@]2(C)C[C@@H]1[N+]1(C)CCCCC1 [Pancuronium dibromide],0.2
10,CN(C)[C@@H]1C(=O)C(C(N)=O)=C(O)[C@@]2(O)C(=O)C3=C(O)c4c(O)ccc(Cl)c4[C@@](C)(O)[C@H]3C[C@@H]12 [Chlortetracycline HCl],-0.72
11,O=C(O[C@H]1C[C@H]2CC[C@@H](C1)[N+]21CCCC1)C(O)(c1ccccc1)c1ccccc1 [Trospium chloride],-0.24
12,CN1[C@@H]2C[C@@H](OC(=O)[C@H](CO)c3ccccc3)C[C@H]1[C@@H]1O[C@@H]12 [Scopolamine HBr trihydrate],-0.6
13,CCN(C)C(=O)Oc1cccc([C@H](C)N(C)C)c1 [Rivastigmine Tartrate],0.44
14,C[C@H]1O[C@H](O[C@H]2[C@H](O)[C@@H](O)[C@@H](O)[C@H](O)[C@@H]2O)[C@@H](N)C[C@@H]1NC(=N)C(=O)O [Kasugamycin hydrochloride],0.49
15,C[C@@H]1O[C@@H](O[C@H]2C[C@@H](O)[C@]3(CO)[C@H]4[C@H](O)C[C@]5(C)[C@@H](C6=CC(=O)OC6)CC[C@]5(O)[C@@H]4CC[C@]3(O)C2)[C@H](O)[C@H](O)[C@H]1O [Ouabain],-0.53
16,COc1ccc(C=O)cc1 [p-Anisaldehyde],-0.64
17,CC[C@@H](C(N)=O)N1CCCC1=O [Levetiracetam],-0.25
